Screens: PubChem BioAssay, National Center for Advancing Translational Sciences (NCATS)
The list is not random: actives were taken first. Their share in the collection is about 2.4%.
AmpC inh det: blocks E. coli AmpC beta-lactamase in presence of detergent; purified AmpC, nitrocefin hydrolysis with detergent; Potency, µM (highest dose often 28.7 µM); 71,000 compounds, 0.09% hits; AID 584; active means well fitted curve in the direction sought with a large enough effect; inconclusive means small, poorly fitted or top-dose-only effect
Target sequence (P00811 whole entry, looked up): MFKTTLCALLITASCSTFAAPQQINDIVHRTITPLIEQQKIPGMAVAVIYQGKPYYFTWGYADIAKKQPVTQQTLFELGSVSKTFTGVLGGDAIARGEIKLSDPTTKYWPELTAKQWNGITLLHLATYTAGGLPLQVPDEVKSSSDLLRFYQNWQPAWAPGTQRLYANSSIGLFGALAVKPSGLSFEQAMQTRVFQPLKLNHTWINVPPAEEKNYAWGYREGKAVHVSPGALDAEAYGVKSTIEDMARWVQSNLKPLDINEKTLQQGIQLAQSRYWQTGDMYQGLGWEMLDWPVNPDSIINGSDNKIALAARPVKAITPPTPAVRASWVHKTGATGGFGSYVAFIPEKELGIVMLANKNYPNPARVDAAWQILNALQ
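E. coli AmpC (5.3 nM) in 20 mM phosphate pH 7.0 with 0.01% Triton X-100, preincubated 15 min RT with compound; nitrocefin (2 uL of 800 uM stock) hydrolysis followed by 480 nm absorbance every 20 s over 4 min.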
Prx2 Sm inh: inhibitors of Schistosoma mansoni peroxiredoxin 2 | S. mansoni Prx2 activity coupled to TGR/GSH (TGR is thioredoxin glutathione reductase), NADPH fluorescence loss, qHTS | Potency, µM | 65,000 compounds, 0.07% hits
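qHTS, coupled TGR/Prx2 format; 15 min compound preincubation at RT; reaction started with H2O2 (2.5 mM aliquot); kinetic NADPH fluorescence decrease, ex 365/em 450 nm.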
AmpC inh no det: inhibitors of E. coli AmpC beta-lactamase without detergent | P00811 | AmpC nitrocefin hydrolysis, absorbance 480 nm, no detergent | Potency, µM (series often up to 28.7 µM) | 71,000 compounds, 1.8% hits
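AmpC in 20 mM phosphate buffer pH 7.0 was preincubated 15 min at room temperature with compounds. Nitrocefin (800 uM stock) was then added and hydrolysis followed at 480 nm every 20 s for 4 min.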
LT uptake inh: inhibitors of anthrax lethal toxin internalization. Cells, anthrax lethal toxin internalization, FRET ratio (460/530). Potency, µM (highest dose often 40 µM), actives largely listed as inhibitors. 70,000 compounds, 0.67% hits; further: nearly all actives have a fitted effect of over 50% in size
A number is an active result; 0 = inactive; ? = inconclusive; - = no result shown; ! = not active in a repeat; [ ] = another dose, or the depositor's remark. Unless noted, the call rests on the fitted dose curve.

SMILES	AmpC inh det	Prx2 Sm inh	AmpC inh no det	LT uptake inh
O=c1cnc2cnc(Oc3cccc(Cl)c3)nc2n1C1CC1	0	0	0	0
COc1ccc(C2c3sc(=O)[nH]c3SC3C(=O)N(c4ccccc4)C(=O)C32)cc1 (stereo not given)	0	0	4µM[single pt active]	0
CCN(CC)CCOc1c(Br)ccc2c1sc1nc3n(c(=O)c12)CCC3	0	-	0	7.94µM
Cc1ccccc1NS(=O)(=O)c1ccc2[nH]cc(C(=O)N(C)Cc3ccco3)c(=O)c2c1	0	0	0	0
CN(C)c1cccc(C(=O)Nc2cccc(F)c2)c1	0	0	0	-
Cn1nnnc1SCC1=C(C(=O)O)N2C(=O)[C@@H](NC(=O)[C@@H](O)c3ccccc3)[C@@H]2SC1	0	0	0	0[3.58 µM]
CCCc1nnc(NC(=O)NCCN2C(=O)C3C4C=CC(C4)C3C2=O)s1 (stereo not given)	0	0	4µM[single pt active]	0
CC(C)Cc1cc(C(=O)NCCN2CCOCC2)no1	0	0	4µM[single pt active]	0
COc1cc(NC(=O)C2COc3ccccc3O2)c(OC)cc1Cl (stereo not given)	0	0	0	12.6µM
CCCCN(CC)CCCNC(=O)c1cc2cc3ccc(OC)cc3nc2o1	0	0	0	13µM
CCCN(c1ccc(C(C)C)cc1)S(=O)(=O)c1c(C)noc1C	0	0	0	0
COC(=O)[C@@H]1O[C@@H](SCCN)[C@@H](O)[C@H](O)[C@H]1O	0[5.75 µM]	0	0[5.75 µM]	0[8 µM]
O=C(O)CCC(=O)N1CCN(c2ccccn2)CC1	0	0	?	0
CCCn1c(-c2ccc(F)cc2)nc2c(NCCCCN(C)C)nc(C)nc21	0	-	0	0
Cc1c(NC(=O)C(C)N2C(=O)C3C4C=CC(C4)C3C2=O)c(=O)n(-c2ccccc2)n1C (stereo not given)	0	0	0	0
S=C1SCN(C2CCCCCCCCCCC2)CN1C1CCCCCCCCCCC1	0[5.75 µM]	0	0[5.75 µM]	0[8 µM]
COc1ccc(NC(=O)c2ccc(-c3ccc(-c4noc(C)n4)cc3C)cc2)cc1N1CCN(C)CC1	0	0	0	?
COc1cccc(-c2cnc(NCc3cc(Cl)ccc3O)n2C)c1	0	0	12.6µM	?
O=c1c(O)c(-c2cc(O)c(O)c(O)c2)oc2cc(O)cc(O)c12	0	0	10µM	?
Cc1ccc(S(=O)(=O)C2(C(=O)Nc3ccc(F)cc3)CC2)cc1	0	0	0	0
N#Cc1c(NC(=O)CSc2n[nH]c(Cc3ccccc3)n2)oc(-c2ccccc2)c1-c1ccccc1	0	0	10µM	?
CCN1C(C)=C(C(=O)OC)C(c2ccccc2)N2C(=O)[C@@]3(C(=O)OC)O[C@@]12C1C(=O)N(C)C(=O)C13 (stereo not given in full)	-	-	-	0[8 µM]
CCn1c2ccccc2c2nnc(SCC(=O)Nc3cc(C)on3)nc21	0	0	0	0
COc1cc(Cc2cnc(N)nc2N)cc(OC)c1OC	0	0	6.3µM!	?
[Cl-].[Cl-].[Hg+2]	12.6µM	-	1.26µM	?
SMILES	AmpC inh det	Prx2 Sm inh	AmpC inh no det	LT uptake inh
CCN(CC)c1ccc(C(=O)Nc2cccc(F)c2)cc1	0	0	0	10µM
COC(=O)CS(=O)(=O)c1nnc([C@H](Cc2ccccc2)NC(=O)OC(C)(C)C)o1	3.98µM	?	?	-
Cc1ccc2nc(NC(=O)CNS(=O)(=O)c3ccc(Br)s3)sc2c1	0	0	0	?
Cc1ccc2c(c1)NC(=O)C(CC(=O)NCc1ccc(F)cc1)O2 (stereo not given)	0	0	?	0
O=C(O)C(Cc1ccccc1)Cc1ccccc1	0[5.75 µM]	0	0[5.75 µM]	0[8 µM]
N[C@@H](Cc1ccc(O)c(O)c1)C(=O)O	0	0	0	0[3.58 µM]
Cc1cc(C(C)(C)C)cc(CNC2CCCCC2)c1O	0[5.75 µM]	0	0[5.75 µM]	0[8 µM]
CCCCC/C=C\C/C=C\C/C=C\C/C=C\CCCC(=O)NCC(=O)O	0	0	0	0
CCOc1ccc(Cn2nnc(C(=O)NCCc3ccccc3)c2N)cc1	0	0	3.98µM[single pt active]	0
O=C(COC(=O)C1CCN(S(=O)(=O)c2cccs2)CC1)c1cc2ccccc2o1	0	0	10µM	0
CCC/C=C(\CCC)C(NS(=O)(=O)c1ccc(C(F)(F)F)cc1)c1ccc(C(=O)OC)cc1 (stereo not given)	0	0	12.6µM	0
O=S(=O)(c1ccc(F)cc1)N1CCC(N2CCCC2)CC1	0	0	3.98µM[single pt active]	?
Cc1cccc(-n2c(Cc3cc(=O)[nH]c(=O)[nH]3)nnc2SCC(=O)NCC2CCCO2)c1 (stereo not given)	0	0	4µM[single pt active]	0
COc1cccc(C2CC(c3ccccc3)Nc3ncnn32)c1 (stereo not given)	0	0	0	0
COc1cccc(-c2nn(C)c3sc(C(=O)NCc4ccco4)cc23)c1	0	0	0	0
CCN(Cc1cc(Cl)cc(C)c1O)Cc1c(O)ccc2ccccc12	0[5.75 µM]	0	0[5.75 µM]	0[8 µM]
CCn1c(=O)c2cc(C(=O)Nc3cc(C)on3)sc2c2ccccc21	0	0	4µM[single pt active]	0
CCn1ncc(C2=NOC(C(=O)Nc3c(C)n(C)n(-c4ccccc4)c3=O)C2)c1C (stereo not given)	0	0	3.98µM[single pt active]	0
O=C(Cn1c(=O)oc2cc(S(=O)(=O)N3CCCC3)ccc21)NC1CCCc2ccccc21 (stereo not given)	0	0	2µM	?
C[N+]1(C)CCc2cc(O)c(O)cc2[C@H]1Cc1ccc(O)c(O)c1	0[5.75 µM]	0	0[5.75 µM]	0[8 µM]
Cc1ccc(C(=O)Nc2ccc(N3CCOCC3)cc2)cc1	0	-	0	0
O=c1c(O)c(-c2ccc(O)c(O)c2)oc2cc(O)ccc12	0	0	13µM!	0
Nc1nc2ccc(S(=O)(=O)c3ccc4nc(N)sc4c3)cc2s1	0	0	13µM	0
CCC(=O)n1nc(-c2ccco2)nc1SCc1ccccc1	0	0	0	0
CCOC(=O)N1CCN(c2c(NCC3CCCO3)c(=O)c2=O)CC1 (stereo not given)	0	0	4µM[single pt active]	0
SMILES	AmpC inh det	Prx2 Sm inh	AmpC inh no det	LT uptake inh
CS(=O)c1ccc(-c2nc(-c3ccc(F)cc3)c(-c3ccncc3)[nH]2)cc1 (stereo not given)	0	0	0	?
CCOC(=O)[C@]1(CC(=O)O)CCCC1=O	-	0	-	0[8 µM]
Cc1n[nH]c(C)c1S(=O)(=O)N1CCCC(C(=O)NC2CCCc3ccccc32)C1 (stereo not given)	0	0	4µM[single pt active]	0
O=C(Nc1ccc(N2C(=O)C3C4C=CC(C4)C3C2=O)cc1)Nc1nncs1 (stereo not given)	0	0	3.98µM[single pt active]	0
CCOC(=O)CC1=NS(=O)(=O)c2ccccc2N1	0	0	0	0
O=C(NCc1ccccc1)c1noc2c1CCCC2	0	0	0	0
CC(C)CNC(=O)c1noc2c1CCCC2	0	0	4µM[single pt active]	0
Cc1ccc(Cn2ccc(NC(=O)c3cc(-c4ccc(F)cc4)on3)n2)cc1	0	0	7.9µM	0
O=C(NCc1ccc(F)cc1)c1cc2n(n1)C(C(F)(F)F)CC(C1CC1)N2 (stereo not given)	0	0	4µM[single pt active]	0
COc1cccc(C2CC(c3ccc(F)cc3)Nc3nc(N)nn32)c1 (stereo not given)	0	0	2.51µM[single pt active]	0
Cc1cc(NC(=O)CCS(=O)(=O)c2nc(-c3ccccc3)cc(C(F)(F)F)n2)no1	0	0	0	7.94µM
